Where a structure was tested more than once in an assay, its records may differ in their call. Active and inactive are the calls of the source. Rule for the calls: active = hit-call score of the fitted dose curve at least 0.9, where 1 is the maximum; inactive = score below 0.9.

One experiment in a line: CCTE_Shafer_MEA_dev_interburst_interval_mean: CCTE's Neural Network Formation Assay for Mean Interburst Interval, Shafer Lab (AID 2284046).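 Note: curve fitted for decrease in interburst interval relative to DMSO.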 In outline: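 Developing rat cortical networks on 48-well MEAs receive compound from the day of plating. Burst intervals from each active electrode are averaged per well, and AUC over the recording days is fitted in the negative direction against DMSO.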
With `CC(O)CO` (configuration not stated), the call was inactive.
For orientation: AC50 means the midpoint of the concentration-response curve, whichever way the signal moves. For `CC1=C(/C=C/C(C)=C/C=C/C(C)=C/C(=O)O)C(C)(C)CCC1`, the AC50 was 3.54 µM (active).
With `c1ccc2c(c1)Cc1ccccc1-2`, the outcome was inactive.
Still for that read-out and setting: then `C=C(C)C(=O)OCCC(F)(F)C(F)(F)C(F)(F)C(F)(F)C(F)(F)C(F)(F)F`, with “inactive”.
Still for that read-out and setting: then `c1ccc2cc3c(ccc4ccccc43)cc2c1`, with “inactive”.
On to `OCCC(F)(F)C(F)(F)C(F)(F)C(F)(F)C(F)(F)C(F)(F)C(F)(F)C(F)(F)F`, for which the compound was called inactive.
In the case of `c1ccc2c(c1)ccc1ccccc12`, the compound was classed as inactive.
As to `CC#C[C@]1(O)CC[C@H]2[C@@H]3CCC4=CC(=O)CCC4=C3[C@@H](c3ccc(N(C)C)cc3)C[C@@]21C`, the AC50 is 2.69 µM (active) and the compound was classed as inactive.
For the compound `CN1CCC[C@H]1c1cccnc1`, the outcome was inactive.
Same read-out and setting: then `OCCC(F)(F)C(F)(F)C(F)(F)C(F)(F)C(F)(F)C(F)(F)F`, with “inactive”.

The nature of a further experiment: CCTE_Shafer_MEA_dev_inter_network_spike_interval_mean: CCTE's Neural Network Formation Assay for Mean Inter-network Spike Interval, Shafer Lab (AID 2284047).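 For AC50: potency for a decrease in mean inter-network spike interval below DMSO.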 In a few lines:
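Rat cortical cultures, 1.5 x 10^5 cells/well on 48-well MEA plates; continuous exposure days 0–12, medium and compound refreshed DIV 5, 9. Mean time between consecutive network-spike peaks; AUC across DIV 5/7/9/12; DMSO baseline, negative fitting direction.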
As to `CC(O)CO` (configuration not stated), the call was inactive.
On to `CC1=C(/C=C/C(C)=C/C=C/C(C)=C/C(=O)O)C(C)(C)CCC1`, for which the AC50 is 0.319 µM (active).
For the compound `c1ccc2c(c1)Cc1ccccc1-2`, the compound was classed as inactive.
The same measure, in the same setting: the value for `C=C(C)C(=O)OCCC(F)(F)C(F)(F)C(F)(F)C(F)(F)C(F)(F)C(F)(F)F` was “inactive”.
As for `c1ccc2cc3c(ccc4ccccc43)cc2c1`, the outcome was inactive.
Regarding `OCCC(F)(F)C(F)(F)C(F)(F)C(F)(F)C(F)(F)C(F)(F)C(F)(F)C(F)(F)F`, the compound was called inactive.
Turning to `c1ccc2c(c1)ccc1ccccc12`, the result was inactive.
With `CC#C[C@]1(O)CC[C@H]2[C@@H]3CCC4=CC(=O)CCC4=C3[C@@H](c3ccc(N(C)C)cc3)C[C@@]21C`, the compound was classed as inactive.
On the same count and under the same terms, the value for `CN1CCC[C@H]1c1cccnc1` was “inactive”; that for `OCCC(F)(F)C(F)(F)C(F)(F)C(F)(F)C(F)(F)C(F)(F)F` was “inactive”.

A short description of the next experiment: CCTE_Shafer_MEA_dev_network_spike_number: CCTE's Neural Network Formation Assay for Number of Network Spikes, Shafer Lab (AID 2284048).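 For AC50: fit as a loss of signal meaning fewer network spikes than DMSO.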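 Note: synchronized bursts across electrodes counted on days 5 7 9 12 and integrated as AUC.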 In outline:
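Number of network spikes (coordinated firing across electrodes) recorded on days 5, 7, 9 and 12 and summarised as area under the curve. Rat cortical cultures on MEA, continuous compound exposure with full medium/treatment exchange at DIV 5 and 9.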
Consider `CC(O)CO` (configuration not stated), for which the compound was called inactive.
On to `CC1=C(/C=C/C(C)=C/C=C/C(C)=C/C(=O)O)C(C)(C)CCC1`, for which the AC50 is 7.99 µM (active).
Regarding `c1ccc2c(c1)Cc1ccccc1-2`, the call was inactive.
Still for that read-out and setting: the value for `C=C(C)C(=O)OCCC(F)(F)C(F)(F)C(F)(F)C(F)(F)C(F)(F)C(F)(F)F` was “inactive”; that for `c1ccc2cc3c(ccc4ccccc43)cc2c1` was “inactive”.
Same read-out and setting: then `OCCC(F)(F)C(F)(F)C(F)(F)C(F)(F)C(F)(F)C(F)(F)C(F)(F)C(F)(F)F`, with “inactive”.
On the same count and under the same terms, then `c1ccc2c(c1)ccc1ccccc12`, with “inactive”.
Turning to `CC#C[C@]1(O)CC[C@H]2[C@@H]3CCC4=CC(=O)CCC4=C3[C@@H](c3ccc(N(C)C)cc3)C[C@@]21C`, the half-maximal activity concentration (AC50) was 8.75 µM (active) and the compound was called inactive.
Regarding `CN1CCC[C@H]1c1cccnc1`, the compound was classed as inactive.
On the same count and under the same terms, the value for `OCCC(F)(F)C(F)(F)C(F)(F)C(F)(F)C(F)(F)C(F)(F)F` was “inactive”.

For the origin of these results see PubChem BioAssay (EPA / NIEHS).
